Growth inhibition data for 7 molecules are collected here from PubChem BioAssay (NCI).

A short description of test [1]: NCI Yeast Anticancer Drug Screen. Data for the rad50 strain (AID 155).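 Further: 0% = growth of vehicle-only cultures of the same strain.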 The conditions noted are these: S. cerevisiae rad50 strain growth inhibition, stronger effect = higher value. In outline: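 Growth of the mutant yeast was measured after compound exposure and referenced to vehicle-treated cultures.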
Test [2] can be described thus: NCI Yeast Anticancer Drug Screen. Data for the mec2-1 strain (AID 157). The following applies: S. cerevisiae mec2-1 strain, stronger effect = higher value. In outline: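 Growth inhibition is read against vehicle-treated controls after compound exposure of the mec2-1 yeast strain, which is defective in DNA damage repair or cell cycle control.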
Test [3] in a line: NCI Yeast Anticancer Drug Screen. Data for the sgs1 mgt1 strain (AID 161).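 Further: 0% = growth of cultures given vehicle only.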 The conditions noted are these: S. cerevisiae sgs1 mgt1 strain, stronger effect = higher value. In outline: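 Growth of a repair-deficient yeast mutant was monitored after compound treatment and expressed as inhibition relative to vehicle-treated cultures.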
Test [4] can be described thus: NCI Yeast Anticancer Drug Screen. Data for the cln2 rad14 strain (AID 165).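 Further: 0% = growth equal to vehicle treated cultures.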 The following applies: S. cerevisiae cln2 rad14 strain, stronger effect = higher value. In outline:
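Growth inhibition, relative to vehicle-treated controls, is the read-out. The test organism is a yeast strain with defined genetic alterations, cln2 rad14.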

The nature of test [5]: NCI Yeast Anticancer Drug Screen. Data for the bub3 strain (AID 167). The conditions noted are these: S. cerevisiae bub3 mutant strain, stronger effect = higher value. In outline: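 Whole-cell yeast assay. The mutant strain was incubated with compounds, and growth inhibition was determined by comparison with vehicle-treated cells.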
Test [6] is described as follows: NCI Yeast Anticancer Drug Screen. Data for the mlh1 rad18 strain (AID 175). The following applies: S. cerevisiae mlh1 rad18 strain growth inhibition, stronger effect = higher value. In outline: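 Cells of a genetically altered yeast strain, deficient in DNA damage repair, were treated with compound. Their growth was then compared with that of vehicle-treated cultures to give inhibition.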

The mark [7] stands for this setting: at 5.0 µM (retest, dose inferred, filed as 0.5).
Setting [8] is: at 50.0 µM (retest, dose inferred, filed as 5.0).

Several values for one entry are separate records, joined by “and”; a condition that tells them apart may be missing. Identical values can stand only once. About 79,000 compounds went through this panel and 15% of them were active in at least one assay; those are over-represented in the sample as a whole. Some structures have more than one record in an assay (separate samples or runs), and their calls can disagree. Activity calls are given as the source filed them. No stated cut-off is given here; in the data, active means growth inhibition above about 70%; inactive means the rest.

As to `O=C1OC(c2ccccc2)C(c2ccccc2)=C1c1ccccc1` (stereo unspecified), the growth inhibition in test [1] (setting [7]) is -21% (inactive); in test [1] (setting [8]), 91% (active); in test [1] (at 50.0 µM), -6% (inactive); in test [2] (setting [7]), -18% (inactive); in test [2] (setting [8]) it was 92% (active); in test [2] (at 50.0 µM), -2.8% (inactive). In addition, the growth inhibition was -3% (inactive) in test [3] (setting [7]); 91% (active) in test [3] (setting [8]); 7.1% (inactive) in test [3] (at 50.0 µM); -2% (inactive) in test [4] (setting [7]); 86% (active) in test [4] (setting [8]); -29% (inactive) in test [4] (at 50.0 µM). In addition, the growth inhibition in test [5] (setting [7]) was 9% (inactive); in test [5] (setting [8]), 91% (active); in test [5] (at 50.0 µM), 9% (inactive); in test [6] (setting [7]), 4% (inactive); in test [6] (setting [8]) it was 90% (active); in test [6] (at 50.0 µM), 3.65% (inactive).

`Oc1ccc(N=Nc2ccccn2)c(O)c1`: the growth inhibition is -174% (inactive) and 98% (active) in test [1] (setting [7]); 94% (active) and 98% (active) in test [1] (setting [8]); 98.5% (active) and 88.8% (active) in test [1] (at 50.0 µM); -53% (inactive) and 99% (active) in test [2] (setting [7]); 97% (active) and 99% (active) in test [2] (setting [8]); 98.5% (active) and 90.5% (active) in test [2] (at 50.0 µM). Moreover, the growth inhibition in test [3] (setting [7]) was -67% (inactive) and 19% (inactive); in test [3] (setting [8]) it was 94% (active) and 97% (active); in test [3] (at 50.0 µM), 98.2% (active) and 91.2% (active); in test [4] (setting [7]), -66% (inactive) and 42% (inactive); in test [4] (setting [8]), 94% (active) and 98% (active); in test [4] (at 50.0 µM), 96% (active) and 86.2% (active). Besides, the growth inhibition in test [5] (setting [7]) is -67% (inactive) and 42% (inactive); in test [5] (setting [8]), 96% (active); in test [5] (at 50.0 µM) it was 97.5% (active) and 89.8% (active); in test [6] (setting [7]) it was -127% (inactive) and 100% (active); in test [6] (setting [8]) it was 95% (active) and 99% (active); in test [6] (at 50.0 µM) it was 98.4% (active) and 89% (active).

In the case of `CCN(CC)CCNc1nc(NCCN(CC)CC)c2nc(-c3ccccc3)c(-c3ccccc3)nc2n1`, the growth inhibition in test [1] (setting [7]) was 91% (active); in test [1] (setting [8]), 98% (active); in test [1] (at 50.0 µM) it was 98.8% (active); in test [2] (setting [7]) it was 84% (active); in test [2] (setting [8]) it was 98% (active); in test [2] (at 50.0 µM) it was 98.2% (active). The growth inhibition in test [3] (setting [7]) was 95% (active); in test [3] (setting [8]), 99% (active); in test [3] (at 50.0 µM), 98.8% (active); in test [4] (setting [7]) it was 76% (active); in test [4] (setting [8]) it was 97% (active); in test [4] (at 50.0 µM) it was 98% (active). The growth inhibition in test [5] (setting [7]) is 92% (active); in test [5] (setting [8]), 98% (active); in test [5] (at 50.0 µM), 98% (active); in test [6] (setting [7]) it was 92% (active); in test [6] (setting [8]) it was 98% (active); in test [6] (at 50.0 µM), 98.4% (active).

As for `N=C1N(c2ccccc2)C(=S)C(=Nc2ccccc2)N1c1ccccc1`, the growth inhibition is 16% (inactive) in test [1] (setting [7]); 99% (active) in test [1] (setting [8]); 88.5% (active) in test [1] (at 50.0 µM); -4% (inactive) in test [2] (setting [7]); 99% (active) in test [2] (setting [8]); 90.8% (active) in test [2] (at 50.0 µM). In addition, the growth inhibition in test [3] (setting [7]) was 8% (inactive); in test [3] (setting [8]), 99% (active); in test [3] (at 50.0 µM), 84% (active); in test [4] (setting [7]) it was 9% (inactive); in test [4] (setting [8]), 99% (active); in test [4] (at 50.0 µM), 82% (active). For the same molecule, the growth inhibition was -33% (inactive) in test [5] (setting [7]); 99% (active) in test [5] (setting [8]); 84.2% (active) in test [5] (at 50.0 µM); -6% (inactive) in test [6] (setting [7]); 99% (active) in test [6] (setting [8]); 87.2% (active) in test [6] (at 50.0 µM).

For the molecule `OC1CC2CCCC(C1)C2` (stereo unspecified), the growth inhibition in test [1] (setting [7]) was -2% (inactive); in test [1] (setting [8]) it was 3% (inactive); in test [1] (at 50.0 µM), -17.8% (inactive); in test [2] (setting [7]), 4% (inactive); in test [2] (setting [8]) it was 1% (inactive); in test [2] (at 50.0 µM) it was 17.8% (inactive). The growth inhibition is -2% (inactive) in test [3] (setting [7]); 3% (inactive) in test [3] (setting [8]); -12.2% (inactive) in test [3] (at 50.0 µM); -5% (inactive) in test [4] (setting [7]); -3% (inactive) in test [4] (setting [8]); 72.5% (active) in test [4] (at 50.0 µM). The growth inhibition in test [5] (setting [7]) was 0% (inactive); in test [5] (setting [8]), -10% (inactive); in test [5] (at 50.0 µM) it was -18.6% (inactive); in test [6] (setting [7]), -1% (inactive); in test [6] (setting [8]), -2% (inactive); in test [6] (at 50.0 µM), -1.65% (inactive).

As for `CCCCCCCCCCCCCCCC[N+](C)(C)Cc1cnc[nH]1`, the growth inhibition in test [1] (setting [7]) is 99% (active); in test [1] (setting [8]), 98% (active); in test [1] (at 50.0 µM), 90.3% (active); in test [2] (setting [7]), 99% (active); in test [2] (setting [8]) it was 99% (active); in test [2] (at 50.0 µM), 91.2% (active). In addition, the growth inhibition in test [3] (setting [7]) was 98% (active); in test [3] (setting [8]), 99% (active); in test [3] (at 50.0 µM), 91.8% (active); in test [4] (setting [7]) it was 95% (active); in test [4] (setting [8]) it was 99% (active); in test [4] (at 50.0 µM), 89.7% (active). For the same molecule, the growth inhibition in test [5] (setting [7]) was 99% (active); in test [5] (setting [8]), 99% (active); in test [5] (at 50.0 µM), 91% (active); in test [6] (setting [7]), 98% (active); in test [6] (setting [8]), 98% (active); in test [6] (at 50.0 µM) it was 89.1% (active).

Regarding `CCc1[nH]c(=O)nc(N)c1-c1ccc(N2CCCCC2)c([N+](=O)[O-])c1`, the growth inhibition in test [1] (setting [7]) is -11% (inactive); in test [1] (setting [8]) it was -25% (inactive); in test [1] (at 50.0 µM) it was 89.8% (active); in test [2] (setting [7]), -23% (inactive); in test [2] (setting [8]) it was 1% (inactive); in test [2] (at 50.0 µM), 86.8% (active). Also, the growth inhibition in test [3] (setting [7]) is 0% (inactive); in test [3] (setting [8]), -6% (inactive); in test [3] (at 50.0 µM), 90.8% (active); in test [4] (setting [7]), -31% (inactive); in test [4] (setting [8]) it was -25% (inactive); in test [4] (at 50.0 µM) it was 70.8% (active). Further, the growth inhibition is -25% (inactive) in test [5] (setting [7]); -32% (inactive) in test [5] (setting [8]); 71.4% (active) in test [5] (at 50.0 µM); -22% (inactive) in test [6] (setting [7]); -12% (inactive) in test [6] (setting [8]); 90.8% (active) in test [6] (at 50.0 µM).
